Measurements taken from PubChem BioAssay AID886 (National Center for Advancing Translational Sciences (NCATS), 2007).
Where “and” joins values, the source holds several entries; their conditions need not be identical. Equal values may be shown once. About 2,500 (3.4%) of roughly 73,000 compounds were called active. Inconclusive results (about 7%) are left out. Shown is part of a subset that was picked to be rich in actives. Unmarked numbers belong to inactive results. The call rests on the fitted dose curve; in most records, active means well fitted inhibition curve with a large enough effect; inconclusive means small, poorly fitted or top-dose-only effect; inactive means no such curve, though single readings can be large or run the other way.

The molecules below were run against 3-hydroxyacyl-CoA dehydrogenase type-2 (Homo sapiens) (UniProt Q99714) (assay: qHTS Assay for Inhibitors of HADH2 (Hydroxyacyl-Coenzyme A Dehydrogenase, Type II)). Conditions: recombinant HADH2, NADH fluorescence, beta-hydroxybutyryl-CoA; series mostly up to 57.1 µM; activity change, negative = inhibition: at the top concentration.
In short: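 Activity measured as NADH fluorescence gain (360/450 nm), taken as the change between first and last reads of a 4-min kinetic run. Conditions: pH 9.0 Tris buffer, 20 nM E. coli-expressed His-tagged enzyme, 1 mM NAD+, 90 uM beta-hydroxybutyryl-CoA; 15-min compound preincubation.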
Further: nearly all actives have a fitted effect of over 60% in size.
On the % scale 0 is the no-effect control and ±100 the full control effect; potency means the concentration at half of the fitted maximal effect.

3-hydroxyacyl-CoA dehydrogenase type-2 (Homo sapiens), sequence (Q99714 whole entry, looked up): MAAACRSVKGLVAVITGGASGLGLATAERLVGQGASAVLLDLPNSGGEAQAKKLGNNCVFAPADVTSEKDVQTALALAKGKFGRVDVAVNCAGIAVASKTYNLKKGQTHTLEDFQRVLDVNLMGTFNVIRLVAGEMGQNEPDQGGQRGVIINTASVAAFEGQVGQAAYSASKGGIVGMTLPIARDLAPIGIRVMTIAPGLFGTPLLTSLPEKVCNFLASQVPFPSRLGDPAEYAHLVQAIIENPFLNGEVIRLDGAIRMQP
3-hydroxyacyl-CoA dehydrogenase type-2 (Homo sapiens), sequence (Q99714 whole entry, looked up): as above

SMILES | activity change, negative = inhibition | Potency
c1ccc(CSc2nnc(-c3ccco3)c(-c3ccco3)n2)cc1 | – | 5.01 µM (active)
c1ccc(Oc2ccccc2)cc1 | 4.03% | –
Cc1cc(C)c2nc3c(c([C@H](O)[C@@H]4CCCCN4)c2c1)CC/C3=C/c1ccc(Cl)cc1 | 12.8% [at 11.4 µM] | –
N#Cc1ccc(CN2CCCC3(CCN(C(=O)c4ccco4)CC3)C2)cc1 | -3.04% | –
C=CC(=C)CCC=C(C)C | 6.01% | –
CCC(=O)Nc1sc(C(=O)N2CCCCC2)c(C)c1C#N | -0.224% | –
O=C(NCc1ccccc1)[C@H]1C[C@@H]1[C@H](NP(=O)(c1ccccc1)c1ccccc1)c1ccccc1 | -0.196% | –
CC1(CCC(=O)OC2CCCCC2)OCCO1 | -20.4% [at 11.4 µM] | –
c1ccc2c(Nc3ccncc3)nc(-c3ccc4c(c3)OCO4)nc2c1 | – | 25.1 µM (active)
O=C(c1ccncc1)N1CCC2(CCN(Cc3cc(C(F)(F)F)cc(C(F)(F)F)c3)CC2)CC1 | – | inactive
CO[C@H]1COC(=O)C/C=C\[C@H](C)COC(=O)[C@@H](OCc2ccccc2)/C=C\[C@@H]1C | 8.32% [at 11.4 µM] | –
CS(=O)(=O)N1CCC2(CCN(c3ccncc3)CC2)CC1 | 2.81% | –
Cc1ccc(Br)cc1 | -4.88% | –
O=c1[nH]c(=O)c2nc3ccccc3nc2[nH]1 | -14% | –
Nc1ccccc1N | 1.07% | –
c1coc(-c2nc3nc4ccccc4n3nc2-c2ccco2)c1 | -23.9% | –
CC(N)=NCc1cccc(CN)c1 | – | inactive
Cc1cccc(-n2c(N)c(C(=O)N3CCN(C)CC3)sc2=S)c1 | – | 0.631 µM (active)
CC(=O)Nc1cccc(-c2cnc3ccccc3n2)c1 | 12.1% | –
C[C@H]1CC[C@H](C(=O)O)N[C@@H]1c1ccc(C#Cc2ccccc2)cc1 | 4.48% [at 11.4 µM] | –
Cn1c(-c2ccco2)nc2cc3ccccc3cc21 | – | 31.6 µM (active)
CCCn1c(-c2ccc(F)cc2)nc2c(NC3CCN(Cc4ccccc4)C3)nc(C)nc21 (centres undefined) | -21.3% | –
COc1cccc(-c2nn(C)c3sc(C(=O)N4CCN(c5ccccc5)CC4)cc23)c1 | -8.9% | –
CC1=C(C(=O)OCc2ccccc2)C(c2ccc(C(F)(F)F)cc2)NC(=O)N1CCCCCC(=O)O (centres undefined) | 6.51% | –

SMILES | activity change, negative = inhibition | Potency
O=c1c(-c2cc(F)cc(F)c2)nc2cnc(Oc3ccccc3)nc2n1C[C@H]1CCCO1 | 13.6% | –
Cc1ccc2oc(=O)ccc2c1 | -5.29% | –
Cc1nc2cnc(N3CCNCC3)nc2n(Cc2ccc(F)cc2)c1=O | -1.77% | –
O=C(Nc1cc(N2CCOCC2)ncn1)NC1(C(F)(F)F)Oc2ccc(Cl)cc2O1 (centres undefined) | – | 3.16 µM (active)
Cc1cccn2c(=O)c3cc(C(=O)N4COCC4(C)C)n(C)c3nc12 | – | 25.1 µM (active)
O=C(CS(=O)(=O)Cc1ccccc1)NCC1CCCO1 (centres undefined) | 3.24% | –
CO[C@@H]1COC(=O)C/C=C\[C@H](C)[C@@H](NS(=O)(=O)c2ccc(C)cc2)COC(=O)C/C=C\[C@@H]1C | 6.59% [at 11.4 µM] and 13.2% [at 11.4 µM] | –
CC(=O)c1c(N2CCOCC2)nc(=S)n(-c2cc(C)ccc2C)c1C | 0.579% | –
CC(=O)N1CCC2(CCCN(Cc3ccccc3)C2)CC1 | -9.14% | –
CN(C)c1ncc2nc(-c3ccc(F)cc3)c(=O)n(Cc3ccc(F)cc3)c2n1 | -1.36% | –
COc1cccc([C@H](O)Cn2cc(-c3ccc(CON=C(C)C)cc3)nn2)c1 | 4.01% [at 11.4 µM] | –
CCC[C@@H]1C[C@@]1(CCC)[C@@H](NC(=O)c1ccccc1)c1ccc(C(=O)OC)cc1 | -14.7% | –
CCn1c(CNC(=O)c2ccc(OC)c(OC)c2)nnc1SCC(=O)Nc1ccccc1 | 17.2% | –
CN(C)CCCCNC(=O)c1ccc(Cc2nc3ccccc3[nH]2)cc1 | 7.95% | –
Cc1cccc(-n2c(N)cc(=O)nc2SC(C)C(=O)NC2CCCCC2)c1 (centres undefined) | 3.12% | –
NC(=O)CSC1=Nc2ccccc2C2=NC(CCC(=O)NCc3ccc(F)cc3)C(=O)N12 (centres undefined) | – | 31.6 µM (active)
Cc1ccc(-c2nn(CC(C)(C)C)c3ncnc(N)c23)cc1 | 2.11% | –
CN1CCC2(CC1)CCN(S(=O)(=O)c1ccccc1)CC2 | 1.8% | –
CC(C)NC(=O)N1CC[C@@]2(CCCN(C(=O)c3cccn3C)C2)C1 | 6.58% | –
Cc1nc2nc(SCC(=O)NCc3ccco3)nn2c(C)c1Cc1ccccc1 | -3.96% | –
CCN1C(=O)/C(=C2/Sc3ccccc3N2CCCS(=O)(=O)O)SC1=S | – | 20 µM (active)
c1ccc(-c2cn3cccnc3n2)cc1 | – | 12.6 µM (active)
CNc1cc(-c2c(C)noc2C)ncn1 | 1.11% | –
CCOc1cc(C2C(C(=O)OC)=CN(C3CCCC3)C=C2C(=O)OC)cc(Br)c1O | – | inactive

SMILES | activity change, negative = inhibition | Potency
Cc1ccc(S(=O)(=O)c2c(N)n(C)c3nc4ccccc4nc23)cc1 | – | 31.6 µM (active)
CO[C@H]1COC(=O)CCC[C@@H](C)[C@H](OC)COC(=O)[C@@H](C)NC(=O)C/C=C\[C@@H]1C | 7.05% [at 11.4 µM] | –
CC1CCCCN1CCCNC(=O)c1ccc(-n2c(=O)c(=O)[nH]c3ccccc32)cc1 (centres undefined) | -2.23% | –
COc1ccc(C(=O)n2nc(-c3ccc(C)cc3)nc2N)cc1OC | – | 31.6 µM (active)
COc1ccccc1CNc1nc(-c2c(C)noc2C)nc2ccccc12 | -25.4% | –
Cc1cc(C)c2c(n1)nn1c(-n3ccnc3)cc(C)nc21 | – | inactive
CC(=O)OCCC(C)C | -0.625% | –
Cc1ccc(NC(=O)c2cccc(N(C)C)c2)cc1NC(=O)c1ccc(O)cc1 | -1.28% | –
COC(=O)[C@@]1(Cc2ccccc2)[C@H]2c3cc(C(=O)N4CCCC4)n(Cc4ccc(C)o4)c3C[C@H]2CN1C(=O)c1ccccc1 | 9.45% | –
CN1CCC(CNC(=O)c2ccc(-n3c(=O)c(=O)[nH]c4ccccc43)cc2)CC1 | -0.499% | –
C=CCOC(=O)COCCC(C)C | -9.83% | –
COCC(=O)N1CCC2(CCCN(c3ccccc3)C2)CC1 | – | inactive
O=c1c(-c2ccc(F)cc2)nc2cncnc2n1-c1ccccc1 | -15.3% | –
O=C(Nc1cccc(F)c1)N1CC2(CCN(C(=O)c3csnn3)CC2)C1 | -1.39% | –
Cc1cc2nc3c(=O)[nH]c(=O)nc-3n(C[C@H](O)[C@H](O)[C@H](O)CO)c2cc1C | -15.5% | –
CCc1ccc(NC(=O)CSc2nc3ccccc3c(=O)n2CCN2CCOCC2)cc1 | 7.42% | –
C=C(C)C1CC=C(C)C(O)C1 (centres undefined) | 1.28% | –
CCOC(=O)N/N=C1/C[C@@H](O)[C@@H](O)[C@@H]2[C@@H]3C(=O)N(CC)C(=O)[C@H]3CC[C@H]12 | 11.3% [at 11.4 µM] | –
O=C(CN1CCOCC1)Nc1cc(Cl)ccc1Cl | 3.52% | –
COc1ccc(-c2cc3ccc(OCc4nn[nH]n4)cc3oc2=O)cc1 | – | 3.16 µM (active)
CN1CCN(c2ncc3nc(-c4ccc(Cl)cc4)c(=O)n(-c4ccccc4)c3n2)CC1 | 43.8% | –
C1=C(N2CCOCC2)/C(=C/c2nc3ccccc3[nH]2)CC1 | – | 3.98 µM (active)
CCC1=C/C(=C\c2ccc3c(c2)OCO3)C(=O)S1 | – | 31.6 µM (active)
O=C(O)c1ccc(-n2cccc2)cc1O | -14.7% | –

SMILES | activity change, negative = inhibition | Potency
Oc1cc2c(cc1O)CN(C(=S)NCCc1ccc(Cl)cc1)CCC2 | – | 1.58 µM (active) and 631 nM (active)
CCOCCCNC(=O)c1c[nH]c2cc(C)ccc2c1=O | -1.39% | –
O=C(CNCCO)NC12CC3CC(CC(C3)C1)C2 | 5.37% | –
O=C(Nc1nc(-c2ccncc2)cs1)C1COc2ccccc2O1 (centres undefined) | – | 1 µM (active)
c1ccc(CSc2nnc(-c3ccco3)n2Cc2ccccc2)cc1 | 6.77% | –
CN1CCN(CC(=O)C23CC4CC(CC(C4)C2)C3)CC1 | 1.99% | –
CCCn1c(-c2ccc(F)cc2)nc2c(NCC3CCCN3CC)nc(C)nc21 (centres undefined) | 7.86% | –
COc1ccc(-n2c(C)cc(C(=O)CSc3nnc(-c4cccs4)o3)c2C)cc1 | -5.17% | –
c1cnn(-c2cc(N3CCOCC3)ncn2)c1 | 6.49% | –
Cc1cc(C)cc(N)c1 | -4.7% | –
Cc1ccc(OCCCC(=O)N2CCOCC2)c(C)c1 | 13.5% | –
Cc1c2c(nc3ccccc13)-c1cccc(=O)n1C2 | 232% | –
NS(=O)(=O)c1cc(C(=O)O)c(Cl)c([N+](=O)[O-])c1Cl | 11.6% [at 11.4 µM] | –
COc1ccc(OC)c(C(=O)CSc2nnc(-c3cccs3)o2)c1 | – | 25.1 µM (active)
CC(C)CC1(C(=O)NCc2ccccn2)C=CCN1C(=O)c1ccccc1 (centres undefined) | 1.17% | –
c1ccc2[nH]c(NCCN3CCOCC3)nc2c1 | -7.67% | –
O=C(O)[C@@H](S)[C@H](S)C(=O)O | – | 1 µM (active)
CN(CCc1ccccn1)S(=O)(=O)c1ccc2c3c(cccc13)C(=O)N2 | – | 31.6 µM (active)
O=c1nc2s/c(=C\c3ccco3)c(=O)n2nc1Cc1ccccc1 | – | 7.94 µM (active)
COC(=O)c1cnn2c(C(F)(F)F)cc(-c3ccco3)nc12 | – | 31.6 µM (active)
O=C(c1ccccc1)N1CCN(C(=O)N2CCCCC2)CC1 | 5.98% | –
Cc1ccc(-n2ncc3c2ncn2nc(-c4ccco4)nc32)c(C)c1 | 13.7% | –
